Assay outcomes deposited in PubChem BioAssay by several laboratories.
In the library only some 1.2% were active in any assay of this set; here they are far more common.
LRH-1 inv ag: NR5A2 inverse agonism in reporter assay; HEK293T StAR-luciferase reporter, LRH-1 transfected, 24 h; AID 602396; inhibition, % at 3.6 µM; O00482; 360,000 tested, 0.13% active;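 active means inhibition above the mean inhibition of all tested compounds plus 3 SD, cut at about 73% in these data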
Target sequence (O00482 whole entry, looked up): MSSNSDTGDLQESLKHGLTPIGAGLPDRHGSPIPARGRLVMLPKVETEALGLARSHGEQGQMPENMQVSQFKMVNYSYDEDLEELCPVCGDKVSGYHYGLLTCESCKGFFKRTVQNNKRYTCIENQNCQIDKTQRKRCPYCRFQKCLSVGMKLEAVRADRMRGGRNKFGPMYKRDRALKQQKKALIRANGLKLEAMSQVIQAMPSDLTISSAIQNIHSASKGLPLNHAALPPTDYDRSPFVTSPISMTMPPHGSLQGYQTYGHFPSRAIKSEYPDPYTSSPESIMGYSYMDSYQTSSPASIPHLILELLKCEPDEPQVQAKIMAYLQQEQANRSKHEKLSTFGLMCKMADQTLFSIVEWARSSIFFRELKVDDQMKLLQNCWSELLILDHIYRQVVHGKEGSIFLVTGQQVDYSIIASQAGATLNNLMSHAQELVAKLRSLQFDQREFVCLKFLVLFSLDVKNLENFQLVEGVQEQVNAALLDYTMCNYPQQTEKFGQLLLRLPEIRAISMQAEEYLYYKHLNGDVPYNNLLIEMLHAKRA
NCOA1 inh: inhibitors of human steroid receptor coactivator 1 (SRC1); Q15788; HEK293 GAL4-SRC1 luciferase reporter, luminescence; inhibition, % at 3.6 µM; 360,000 tested, 0.12% active; AID 588354;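 active means inhibition above the campaign mean plus 3 SD, with each screening campaign given its own cutoff, cut at about 60% in these data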
NCOA3 inh: inhibitors of human steroid receptor coactivator 3 (SRC3); AID 588352; inhibition, % at 3.6 µM; 360,000 tested, 0.17% active; Q9Y6Q9; HEK293 GAL4-SRC3 luciferase reporter, luminescence;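 active means inhibition above a per-campaign cutoff, the mean of all compounds plus 3 SD, cut at about 60% in these data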;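 further: higher means less SRC3-driven luciferase light from the GAL4 reporter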
SRC2 inh: inhibits human steroid receptor coactivator 2; inhibition, % at 9 µM; AID 651957; HEK293 GAL4-SRC2 luciferase reporter, luminescence; 370,000 tested, 0.17% active; Q15596;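 active means inhibition above the mean inhibition of all tested compounds plus 3 SD, set per campaign, cut at about 52% in these data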
Shn3 3UTR inh: reduces Shn3 3'UTR luciferase signal in osteoblasts; Clone20 osteoblast Shn3 3'UTR firefly luciferase, 24 h; AID 588674; inhibition, % at 12.5 µM; 360,000 tested, 0.52% active;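 active means mean inhibition of at least 75% with every replicate also reaching 75%; inconclusive means mean inhibition at least 75% but some replicate below; inactive means mean inhibition below 75%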
EBV LMP1 NFkB: Epstein-Barr LMP1 NF-kappaB reporter inhibition. inhibition, % at 12.5 µM. 350,000 tested, 0.69% active. LMP1-induced NF-kappaB luciferase reporter cells, luminescence. AID 504558; in the data active means inhibition above about 41%; inconclusive means no clear call, values can overlap the other calls
Of the large screens only hits and unclear results are named; the others gave an inactive call.

CN1CCN(c2ccc([N+](=O)[O-])c3no[n+]([O-])c23)CC1	LRH-1 inv ag 93, NCOA1 inh 96, NCOA3 inh 94, SRC2 inh 94, Shn3 3UTR inh 97, EBV LMP1 NFkB 76
CNC(=O)Oc1cccc(-c2cn3cc(Cl)ccc3n2)c1	none
O=[N+]([O-])c1ccc(N(CCO)CCO)c2c1no[n+]2[O-]	LRH-1 inv ag 83, NCOA3 inh 67, SRC2 inh 58
CC1(C(=O)O)CC12c1ccccc1-c1ccccc12 (centres undefined)	EBV LMP1 NFkB 74
CCOC(=O)[C@]12Cc3ccc(C)cc3[C@H]1N(C1CCCCC1)C(=O)c1cc(OC)ccc12	none (no result: NCOA1 inh, NCOA3 inh, Shn3 3UTR inh, EBV LMP1 NFkB)
CNC(=O)Oc1ccc(-c2cn3cc(C)ccc3n2)cc1	EBV LMP1 NFkB 64
CC1CC(C)(O)CC(C(O)CC2CC(=O)NC(=O)C2)C1=O (centres undefined)	LRH-1 inv ag 98, NCOA1 inh 94, NCOA3 inh 93, SRC2 inh 72, Shn3 3UTR inh 94, EBV LMP1 NFkB 90
CC(=O)C1CCC2C3CCC4CC(O)CCC4(C)C3CCC12C (centres undefined)	none
CCOC(=O)[C@]12Cc3cc(Cl)ccc3[C@H]1N(C1CCCCC1)C(=O)c1cc(OC)ccc12	LRH-1 inv ag 97 (no result: NCOA1 inh, NCOA3 inh, Shn3 3UTR inh, EBV LMP1 NFkB)
CC(C)c1oc(=O)cc2c1[C@@H](O)[C@H]1OC(=O)[C@@]3(C)C[C@@H](O)[C@@H](O)[C@@]2(C)C13 (some centres undefined)	LRH-1 inv ag 92, NCOA3 inh 76
C[C@]12CC[C@H](O)C[C@H]1CC[C@@H]1[C@@H]2C[C@@H](O)[C@]2(C)[C@@H](C3=CC(=O)OC3)CC[C@]12O	LRH-1 inv ag 103, NCOA3 inh 75, EBV LMP1 NFkB 68
O=S(=O)(c1ccc(Cl)cc1)N1Cc2ccc(Br)cc2-n2nncc2C1	none (no result: LRH-1 inv ag, NCOA1 inh, NCOA3 inh, Shn3 3UTR inh, EBV LMP1 NFkB)
C[C@H]1[C@@H](OS(=O)(=O)O)C[C@@H]2C[C@H]([C@@H](O)c3cc(=O)[nH]c(=O)[nH]3)NC3=NC[C@H]1N32	LRH-1 inv ag 99, Shn3 3UTR inh 98, EBV LMP1 NFkB 72 (no result: SRC2 inh)
CCCC[C@@H](C)C[C@@H](C)C(=O)N(C)[C@@H](CC(C)C)C(=O)N[C@H](C(=O)N(C)[C@H](C(=O)N1C[C@@H](O)C[C@H]1C(=O)N1C(=O)C=C[C@@H]1C)C(C)C)C(C)OC(C)=O (some centres undefined)	LRH-1 inv ag 75 (no result: SRC2 inh)
Cc1ccc(-c2cc(-c3ccc(C)cc3)[n+](-c3ccc(C(=O)O)cc3)c(-c3ccc(C)cc3)c2)cc1	none
C[C@]12CC[C@H](O)C[C@H]1CC[C@@H]1[C@@H]2CC[C@]2(C)[C@@H](C3=CC(=O)OC3)CC[C@]12O	LRH-1 inv ag 102, NCOA1 inh 83, NCOA3 inh 85, EBV LMP1 NFkB 78
CC12CC[C@H]3[C@@H](CCC4(O)C[C@H](O)CCC34/C=N/NC(=O)Cc3ccccc3)C1(O)CCC2C1=CC(=O)OC1 (some centres undefined)	none
O=C(O)CCl	none (no result: LRH-1 inv ag, NCOA1 inh, NCOA3 inh, Shn3 3UTR inh, EBV LMP1 NFkB)
CN1C[C@H](O)[C@H]2C[C@@H]1c1ccccc1O2	none (no result: LRH-1 inv ag, NCOA1 inh, NCOA3 inh, Shn3 3UTR inh, EBV LMP1 NFkB)
Cc1ccc(C[n+]2c(-c3ccc(C)cc3)cc(-c3ccc(C)cc3)cc2-c2ccc(C)cc2)cc1	LRH-1 inv ag 95, NCOA1 inh 68, NCOA3 inh 83, Shn3 3UTR inh 92, EBV LMP1 NFkB inconclusive (no result: SRC2 inh)
C[C@H]1CCC[C@@H](O)CCC/C=C/c2cc(O)cc(O)c2C(=O)O1	NCOA3 inh 64
COC(=O)C1C(c2ccc(C)cc2)CC2CCC1N2C (centres undefined)	none (no result: LRH-1 inv ag, NCOA1 inh, NCOA3 inh, Shn3 3UTR inh, EBV LMP1 NFkB)
C[C@]12CC[C@H]3C(CCC4(O)CC(O)CC[C@]34C=O)C1=CC[C@H]2c1ccc(=O)oc1 (some centres undefined)	none
O=C(NCCN1CCC2(CC1)C(=O)NCN2c1ccccc1)c1cccs1	none (no result: LRH-1 inv ag, NCOA1 inh, NCOA3 inh, Shn3 3UTR inh, EBV LMP1 NFkB)
CC(=O)O[C@H]1[C@H]2O[C@]23[C@@H]2CC[C@]4(O)C[C@@H](O)CC[C@]4(C)C2CC[C@]3(C)[C@H]1c1ccc(=O)oc1 (some centres undefined)	LRH-1 inv ag 100, NCOA1 inh 86, NCOA3 inh 89, EBV LMP1 NFkB 49 (no result: SRC2 inh)
CC=CC(C)=CC(C)C(=O)CC(O)CC1CC(=O)NC(=O)C1 (centres undefined)	none
CC12CCC(O)CC1CCC1C2CCC2(C)C(C3=CC(=O)OC3)C(O)CC12O (centres undefined)	LRH-1 inv ag 86, NCOA3 inh 67
O=C(CN1C(=O)[C@@H](Cc2ccc(O)cc2)N=C(c2ccccc2)c2ccccc21)NC1CCCCC1	none (no result: LRH-1 inv ag, NCOA1 inh, NCOA3 inh, Shn3 3UTR inh, EBV LMP1 NFkB)
C[C@H]1CCC[C@H](O)CCCCCc2cc(O)cc(O)c2C(=O)O1	none
N#CCCC#N	none (no result: LRH-1 inv ag, NCOA1 inh, NCOA3 inh, Shn3 3UTR inh, EBV LMP1 NFkB)
CCCCN1CCN(C(=O)COc2cc(=O)n(C)c3ccccc23)CC1	none (no result: LRH-1 inv ag, NCOA1 inh, NCOA3 inh, Shn3 3UTR inh, EBV LMP1 NFkB)
COc1cc2cc(C(=O)N3CC(COS(C)(=O)=O)c4ccc(O)cc43)[nH]c2c(OC)c1OC (centres undefined)	NCOA1 inh 90, NCOA3 inh 94, Shn3 3UTR inh 95, EBV LMP1 NFkB 90 (no result: SRC2 inh)
COC1C(O)C(C)OC(OC2CCC3(C)C(CCC4C3C(O)CC3(C)C(C5=CC(=O)OC5)CCC43O)C2)C1O (centres undefined)	LRH-1 inv ag 101, NCOA1 inh 87, NCOA3 inh 90, SRC2 inh 58, EBV LMP1 NFkB 57
Cc1ccc(OCCOc2cccc(C=C3C(=O)NC(=O)NC3=O)c2)c(C)c1	EBV LMP1 NFkB 45
N#CCC[C@@H]1CC[C@]2(CCCN(Cc3ccccn3)C2)O1	none (no result: LRH-1 inv ag, NCOA1 inh, NCOA3 inh, Shn3 3UTR inh, EBV LMP1 NFkB)
Brc1ccc2c(c1)-n1nncc1CNC2	none (no result: LRH-1 inv ag, NCOA1 inh, NCOA3 inh, Shn3 3UTR inh, EBV LMP1 NFkB)
CC(C)(C)NC(=O)C1CN=C(c2ccccc2)c2cc(Cl)ccc2N1C(=O)C1CCC1 (centres undefined)	none (no result: LRH-1 inv ag, NCOA1 inh, NCOA3 inh, Shn3 3UTR inh, EBV LMP1 NFkB)
Clc1cc(Cl)cc(CN2Cc3ccccc3-n3nncc3C2)c1	none (no result: LRH-1 inv ag, NCOA1 inh, NCOA3 inh, Shn3 3UTR inh, EBV LMP1 NFkB)
CCN1C[C@]2(C)CC[C@H](O)[C@]34C1[C@H](C[C@H]23)[C@@]1(O)C[C@H](OC)[C@H]2C[C@@H]4[C@@H]1C2O (some centres undefined)	EBV LMP1 NFkB 90
CC12CCC(O)CC1CCC1C2CCC2(C)C(C3=CC(=O)OC3)CCC12O (centres undefined)	LRH-1 inv ag 99, NCOA1 inh 82, NCOA3 inh 84, EBV LMP1 NFkB 45
CN1CCC2(CC1)c1ccccc1-c1ccccc12	none
CC(=O)OC1CC(OC2C(O)CC(OC3C(O)CC(OC4CCC5(C)C(CCC6C5CC(O)C5(C)C(C7=CC(=O)OC7)CCC65O)C4)OC3C)OC2C)OC(C)C1OC1OC(CO)C(O)C(O)C1O (centres undefined)	LRH-1 inv ag 103, NCOA1 inh 87, NCOA3 inh 90, SRC2 inh 61, EBV LMP1 NFkB 83
C[C@H](NC(=O)OCc1ccccc1)C(=O)NC(Cc1ccccc1)P(=O)(Oc1ccccc1)Oc1ccccc1 (some centres undefined)	none (no result: LRH-1 inv ag, NCOA1 inh, NCOA3 inh, Shn3 3UTR inh, EBV LMP1 NFkB)
